Screening data as filed in PubChem.
Only some compounds are listed: those with a hit (about 2.8% of all), similar ones and a draw of the others.
HepG2 tox = kills HepG2 cells in TGF-b inhibitor counter-screen; 0.76% of 410,000 active; Potency, µM (doses to about 46.1 µM), inactives show at the highest dose activity change, negative = cytotoxicity, most hits filed as cytotoxic; HepG2 CAGA-GFP viability, ATP luminescence, 18 h; further: potency means the concentration at half of the fitted maximal effect
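CellTiter-Glo luminescence gave cytotoxicity after 18 hours at 37 degrees C. The cells were HepG2 CAGA-GFP in 1% FBS DMEM, stimulated with 500 pg/mL TGF-beta after compound addition. %Activity was normalised to no-cell wells (complete cell-killing) and DMSO (no toxicity), and curves were fitted and classified.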
Six1-Eya2 inh = blocks human Six1 binding to Eya2; 0.56% of 360,000 active; AID 651725; activity change, % (test concentration not listed); AlphaScreen GST-Six1/His-Eya2 binding, biochemical; active compounds read low; in the data active means activity change below about -65%; inconclusive means mostly about -30% to -63%; further: on the % scale 0 is the no-effect control and ±100 the full control effect
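Six1/Eya2 binding was read as AlphaScreen signal after compounds were pinned into GST-Six1 plus His-tagged Eya2 (5X stock 250/500 nM) in pH 8.0 Tris/NaCl/TCEP buffer, beads added, then incubated 1 h, 37 C, dark.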
TGFb SMAD3 inh = TGF-b pathway inhibition; HepG2 CAGA-GFP TGF-b/SMAD3 reporter, GFP fluorescence, 18 h; TGF-beta stimulated, 500 pg/mL final; Potency, µM (series often up to 46.1 µM), inactives show top-dose activity, negative = inhibition, usual class: inhibitors; 1.2% of 410,000 active; further: potency means the concentration at half of the fitted maximal effect; on the % scale 0 is the no-effect control and ±100 the full control effect; nearly all actives have a fitted effect of over 65% in size
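Cell-based qHTS in HEPG2 carrying a CAGA-GFP Smad reporter; compounds added before 500 pg/mL final TGF-beta, 18 h incubation at 37 degrees C, GFP fluorescence quantified per cell by imaging cytometry.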
CtBP-E1A inh = inhibitors of CtBP/E1A interaction; 0.49% of 340,000 active; activity change, % (test concentration not listed); AlphaScreen GST-E1A/His-CtBP binding, 1536-well; active compounds read low; in the data active means activity change below about -65%; inconclusive means mostly about -30% to -63%; further: on the % scale 0 is the no-effect control and ±100 the full control effect
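In 5 uL wells, 23 nL compound meets equimolar GST-E1A and His-CtBP (5X stock 125 nM each) for 2 h, 37 °C. Beads (5X, 50 ug/mL) then 1 h, 37 °C, dark.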
ATXN2 expr inh = inhibitors of ATXN2 expression; Potency, µM (doses to about 57 µM), for the others: at the top dose activity change, negative = inhibition, actives largely listed as inhibitors; AID 1745845; HEK-293 ATXN2-luciferase reporter, luminescence, 24 h; 0.72% of 360,000 active; further: potency means the concentration at half of the fitted maximal effect; on the % scale 0 is the no-effect control and ±100 the full control effect; nearly all actives have a fitted effect of over 55% in size
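ATXN2-luciferase reporter cells (luciferase flanked by upstream and downstream ATXN2 gene portions) were treated 24 h at 37 °C with compounds at up to 57 uM. SteadyGlo luminescence gave expression; GF-AFC fluorescence gave viability.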
S2 tox = cell viability loss in ATXN counter-screen. S2 cells (HEK-293 line with an ATXN2-luciferase reporter) viability, CellTiter-Fluor protease fluorescence, 24 h. 0.49% of 400,000 active. Potency, µM (highest dose often 56.7 µM), hits mostly cytotoxic; further: potency means the concentration at half of the fitted maximal effect; nearly all actives have a fitted effect of over 40% in size
An asterisk follows results filed as active; i = inactive; ? = inconclusive; . = no result shown; ! = not confirmed by another sample; [ ] = another dose, or the depositor's remark. Unless noted, the call rests on the fitted dose curve; in most records, active means well fitted curve in the direction sought with a large enough effect; inconclusive means small, poorly fitted or top-dose-only effect, or another doubt; inactive means no such curve, though single readings can be large; an effect the other way counts as inactive or inconclusive.

SMILES	HepG2 tox	Six1-Eya2 inh	TGFb SMAD3 inh	CtBP-E1A inh	ATXN2 expr inh	S2 tox
CCS(=O)(=O)Nc1cccc(-c2ccc3nnc(-c4cccnc4)n3n2)c1	-18%	-67*	?	-85*	7%	i
CC(C)(C)OC(=O)NCCCCCc1cn([C@@H](CO)C(=O)NCCCCCCCCCCC(=O)N2CCN(C(=O)OC(C)(C)C)CC2)nn1	-46%	-2	?	-2	16µM*	11µM*
Cc1nc2sccn2c1CN1CCC2(CC1)CC2C(=O)Nc1ccc2c(c1)OCO2 (configuration not stated)	.	.	.	.	.	i
C=CC(=O)Nc1cccc(Oc2ccnc3[nH]ccc23)c1	2%	1	?	-20	-33%	8.9µM*
CN(C)c1nc(Nc2ccc(F)cc2)nc(Oc2ccc(F)cc2)n1	-21%	-4	?	.	.	i
O=C(N/N=C/c1ccccc1O)NC12CC3CC(CC(C3)C1)C2	-128%	1	11µM*	-7	21%	i
COc1cc(C(=O)OC(COCCC(C)C)CN2CCOCC2)cc(OC)c1OC (configuration not stated)	.	.	.	.	1%	i
Cc1ccccc1CN1CCc2nc(N3CCN(c4ncccn4)CC3)ncc2C1	-33%	.	?	.	-23%	?
O=C(NCCc1nnc2n1CCN(Cc1cc3ccccc3o1)CC2)c1ccoc1	.	.	.	.	.	i
COC(=O)c1ccc2nc(Nc3nc4ccc(F)cc4s3)sc2c1	-35%	11	18µM*	20	?	i
COC(=O)C1CCN(Cc2ccc3c(c2)CN(C(=O)c2ccc4nc(C)c(C)nc4c2)CCO3)CC1	.	.	.	.	.	i
Cn1c(N=Nc2ccccc2)nc2ccccc21	7.1µM*	0	-7%	-26	7%	i
Cc1cc(C)c(C(=O)NCc2nc(-c3cccc(NC(=O)C4CCCN(C)C4)c3)oc2C)[nH]1 (configuration not stated)	.	.	.	.	.	i
Cc1[nH]n(-c2cccc3ccccc23)c(=O)c1/C=N/NC(=O)c1cccc([N+](=O)[O-])c1	0%	-21	6%	7	20µM*	?
O=C(CN1C2=NCCCN2c2ccccc21)c1ccc([N+](=O)[O-])cc1	16µM*	0	?	1	?	i
c1cc2ccc3ccc(CN4CCOCC4)c4ccc(c1)c2c34	-4%	-1	-8%	13	26%	i
Cc1onc(-c2ccccc2)c1C(=O)NC(=S)NNC(=O)c1ccc(O)cc1	-7%	-9	?	-4	-34%	i
Cc1ccc(Nc2nc(NCCO)c3ccccc3n2)cc1C	-65%	6	14µM*	-9	-20%	i
CCN[C@@H]1C[C@H](N)[C@@H](OC2OC(CN)=CCC2N)[C@H](O)[C@H]1O[C@H]1OC[C@](C)(O)[C@H](NC)[C@H]1O (some centres not stated)	.	.	.	.	-2%[0.709 µM]	i[0.575 µM]
CCOC(=O)N1CCc2c(sc3c2c(=O)n(-c2ccc(Cl)cc2)c(=O)n3CC(=O)Nc2ccccc2)C1	1%	.	10%	.	2%	i
Cc1nc2c(OCCC3CCCCC3)cccn2c1N(C)C(=O)CCC1CCCC1	18µM*	-16	16µM*	-17	?	?
C#CCOCCOCCOCCNc1nc(N2CCN(C(=O)CCCCCCCCCCNC(=O)Cn3cc(CCCCCN)nn3)CC2)nc(N2CCN(C(=O)CCCCCCCCCCNC(=O)[C@H]([C@@H](C)CC)n3cc(CCCCN=C(N)N)nn3)CC2)n1	-102%	-11	?	?	20µM*	16µM*
COc1ccc(-c2nc(Cn3c(SCc4ccc(C)cc4)nc4cccnc43)c(C)o2)cc1OC	-32%	.	10µM*	.	.	.
COc1cc2c(cc1OC)C(c1ccc(-c3ccc(Cl)cc3Cl)o1)=NCC2	-65%	-27	14µM*	-26	?	?
Cc1cc(C)cc(NC(=O)CSc2nnc(CNC(=O)c3c(F)cccc3Cl)o2)c1	-6%	.	6%	.	.	.
SMILES	HepG2 tox	Six1-Eya2 inh	TGFb SMAD3 inh	CtBP-E1A inh	ATXN2 expr inh	S2 tox
CCc1nnc(NC(=O)c2nc(S(=O)(=O)Cc3cccc(C)c3)ncc2Cl)s1	22µM*	-19	11µM*	-3	?	?
CN1CCN(C2=C(Cl)C(=O)N(C3CCCCC3)C2=O)CC1	-79%	-3	13µM*	3	-22%	i
O=C(NNC(=S)NC(=O)c1ccccc1[N+](=O)[O-])c1ccccc1[N+](=O)[O-]	-8%	-3	-2%	-2	-8%	i
C[C@@H](c1ccccc1)N1C[C@H](COCc2ccccc2)Oc2cc(N3CC[C@@H](N(C)C)C3)ccc2S1(=O)=O	.	?	.	-26	28µM*	22µM*
NNC(=S)NC1CCCCCCCCCCC1	8.9µM*	0	10µM*	.	.	i
COc1ccc(CNC(=O)C2CCN(C(=O)N3CCOc4ccc(Cl)cc43)CC2)cc1	-28%	.	?	.	.	.
COc1cccc2c1OCC(C(=O)O)C2 (configuration not stated)	-7%	7	-13%	3	-25%[11.3 µM]	i
O=C(Nc1nc2ccccc2[nH]1)c1ccc(OC(F)F)cc1	-46%	1	0%	-8	-31%	i
COc1ccc(NC(=O)CSc2nc3ccccc3nc2N2CCOCC2)c(OC)c1	-20%	-10	-14%	-6	-21%	4.5µM*!
C[C@H](O)[C@@H]1CN2CCc3c([nH]c4ccc(-c5ccc6c(c5)OCO6)cc34)[C@@H]2C[C@@H]1N(C)C(=O)Nc1cc(Cl)cc(Cl)c1	-95%	-23	?	-29	20µM*	16µM*
CCOc1ccc(NCc2cccn2-c2nnc(N3CCC(C(=O)NCCCN4C(C)CCCC4C)CC3)s2)cc1 (configuration not stated)	-28%	-23	-1%	-23	-1%	i
Cc1nnc(Sc2nc3ccccc3o2)c2ccccc12	-68%	8	13µM*	3	2%	i
CCC1=NN(C(=O)c2ccc(Cl)cc2)C(O)(c2ccc(C)cc2)C1 (configuration not stated)	13µM*	0	11µM*	-5	5%	i
Cc1nc(NC(=O)/C=C/c2ccccc2)n[nH]1	16%	5	13µM*	-14	4%[11.3 µM]	i
COc1cc2c(cc1OC)C(c1ccc(-c3ccccc3Cl)o1)=NCC2	-113%	?	?	27	35µM*	.
Cc1nnc(N/N=C/c2cc(C)n(-c3ccc(F)cc3)c2C)n1N	-104%	-16	14µM*	-12	1%	i
COc1ccc(-n2ncc(C(=O)NCCCN3CCCCC3)c2C2CCN(C(=O)OC(C)(C)C)CC2)cc1	-22%	.	-15%	.	.	.
O=C(CN1C2=NCCCN2c2ccccc21)c1cccc(Br)c1	-38%	-9	?	7	-14%	?
